Data on 66 molecules can be found in PubChem BioAssay AID598 (SRMLSC, 2007).

Hit rate of the full screen: of about 85,000 compounds, about 5,100 (6%) were called active.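 How the source made its calls: active means viability at or below 40%; inactive means viability above 40%.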 The full list was thinned out, with actives kept by preference.

The assay can be described thus: H69AR cell viability reduction – human, 86K library, primary screen (AID 598).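 Further: multidrug resistant small cell line overexpressing MRP-1 efflux transporter; 100% = mean luminescence of untreated control wells.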 The following applies: H69AR lung tumor viability, ATP luminescence, 72 h; at 10 µM; active compounds read low.
For `CCOC(=O)c1c(C)oc2cc(Br)c(OCC(N)=O)cc12`, the viability was 80.2% (inactive).
Next, `COCc1[nH][nH]c(=O)c1C=Nc1ccc(F)cc1F`: 96.8% (inactive).
Next, `COc1ccc(C(=O)n2nc(-c3ccc(C)cc3)nc2N)cc1OC`: 22% (active).
The same measure for `Cc1ccc2cc(CCNC(=O)c3c(-c4ccccc4Cl)noc3C)c(=O)[nH]c2c1`: 86.2% (inactive).
Consider `Cn1c(NN)nc2sc3c(c2c1=O)CCC3`, for which the viability is 96.5% (inactive).
Next, `Cc1nnc(SCC(=O)NC(=O)NC2CCCC2)n1N`: 109% (inactive); `Cc1ccc2nc(SC(C)C(=O)NCc3ccco3)[nH]c2c1` (stereo unspecified): 85.7% (inactive); `Oc1c(Cl)cc(Cl)c(Cl)c1Cc1c(O)c(Cl)cc(Cl)c1Cl`: 13.5% (active).
As to `Cc1csc(NC(=O)NC2(C(F)(F)F)Oc3ccccc3O2)n1`, the viability is 22.9% (active).
Regarding `CCCCOc1ccc(Cl)cc1CSc1nncn1N`, the viability is 94% (inactive).
For `Cc1ccc(-c2noc(CSc3nnc(-c4cccs4)n3C)n2)cc1`, the viability was 98.8% (inactive).
Turning to `OC(COc1cccc2ccccc12)CN1CCN(c2ccccn2)CC1` (stereo unspecified), the viability was 86.3% (inactive).
Next, `Cc1cc(C)cc(N(CC(=O)NCC2CCCO2)S(=O)(=O)c2c(C)noc2C)c1` (stereo unspecified): 92.5% (inactive); `COc1ccc(CN(C(=O)CSc2nnc(-c3ccc(OC)c(OC)c3)o2)c2ccc(F)cc2)cc1`: 65.2% (inactive).
Next, `COC(=O)c1cn(-c2ccccc2)nc1-c1cccnc1`: 108% (inactive).
The same measure for `CN(Cc1nc2ccccc2c(=O)[nH]1)Cc1cc(=O)oc2ccc3ccccc3c12`: 91% (inactive).
Turning to `COc1ccc(CSc2nc(N3CCOCC3)c3c(c2C#N)CC(C)(C)OC3)cc1`, the viability is 92.7% (inactive).
The same measure for `COc1ccc(Cl)cc1C(=O)NCc1cn(C)nc1C`: 86.1% (inactive).
Consider `O=c1c2ccccc2nnn1CSc1nc2sc3c(c2c(=O)n1CC1CCCO1)CCC3` (stereo unspecified), for which the viability is 54.9% (inactive).
The same measure for `COc1ccccc1C(=O)n1nc(-c2ccccc2)nc1N`: 90.3% (inactive).
The same measure for `Cc1cc(C)c2c(c1)cc(C)c1nnc(SCC(=O)Nc3cc(C)on3)n12`: 16.8% (active); for `O=C(Nc1cccc(F)c1)c1ccc(S(=O)(=O)N2CCCC2)cc1`: 84.8% (inactive); for `O=C(c1cc(-c2cccs2)on1)N1CCCCC1`: 97.2% (inactive).
The same measure for `c1ccc(-n2ncc3c2ncn2c(CSc4nc5ccccc5s4)nnc32)cc1`: 5.83% (active); for `CCC(=O)NC(Nc1cc(C)ccn1)(C(F)(F)F)C(F)(F)F`: 99% (inactive); for `Nc1ccc(C(=O)OCC(=O)NC2CCCc3ccccc32)cc1[N+](=O)[O-]` (stereo unspecified): 63.4% (inactive).
In the case of `Cc1csc(NC(=O)CN2CCCCCC2)n1`, the viability was 95.1% (inactive).
Next, `Cc1[nH]n(-c2cccc(Cl)c2)c(=O)c1/C=N/n1c(C)nc2ccccc2c1=O`: 29.1% (active); `O=C(CSCc1c(F)cccc1Cl)NCC1CCCO1` (stereo unspecified): 90.5% (inactive).
The same measure for `O=C(CC12CC3CC(CC(C3)C1)C2)Nc1ccc2c(c1)COC2=O`: 90.9% (inactive).
The same measure for `C=CCNC(=O)c1cc2nc(C3CC3)cc(C(F)F)n2n1`: 91.1% (inactive); for `CCOCN(C(=O)Cn1c(C(C)O)nc2ccccc21)c1c(C)cccc1CC` (stereo unspecified): 62.8% (inactive); for `CC1(C)C2CCC13CS(=O)(=O)NC3C2` (stereo unspecified): 91.1% (inactive).
Turning to `Cc1c(C=O)c2ccccn2c1C(=O)c1ccncc1`, the viability was 87.6% (inactive).
With `COc1ccccc1NC(=O)c1ccc(C)s1`, the viability was 92.7% (inactive).
Next, `Cc1cccc(N2CCN(C(=O)c3cc4c(=O)[nH]c5ccccc5c4n3C)CC2)c1C`: 36% (active); `O=C(c1ccccc1Oc1ccccc1)N1CCN(c2ccc(F)cc2)CC1`: 100% (inactive); `O=C1N=C(N2CCCC2)S/C1=C\c1cccc(Br)c1`: 36.9% (active).
With `COC(=O)c1[nH]c2ccc(Br)cc2c1NC(=O)Oc1ccccc1`, the viability was 80.6% (inactive).
Next, `COc1ccc(-c2nnc(SC(=O)N3c4ccccc4Sc4ccccc43)o2)cc1`: 4.55% (active); `O=C1CC(C(F)(F)C(F)(F)C(F)(F)C(F)(F)F)=Nc2ccccc2N1`: 92.7% (inactive); `CC(=O)C1=C(C)NC(C)=C(C(C)=O)C1c1cn(-c2ccccc2)nc1-c1cccs1`: 93.4% (inactive).
The same measure for `CC1(C)Cc2c(sc3nc(SCC(=O)NCc4ccccc4)n(-c4ccccc4)c(=O)c23)CS1`: 24.1% (active); for `CCOC(=O)N1CCN(C(=O)c2cc3c(-c4ccc(Cl)cc4)nn(C)c3s2)CC1`: 31.4% (active).
The same measure for `CCOC(=O)CN(Cc1ccc(OC)c(OC)c1)S(=O)(=O)c1ccc(OC)cc1`: 87.8% (inactive); for `O=C(NCCCn1ccnc1)Nc1ccc(Cl)cc1Cl`: 93.2% (inactive).
On to `COCCNC(=O)COc1ccc(C)c(C)c1`, for which the viability is 86% (inactive).
The same measure for `CCOC(=O)N1CCC(N(CCOC)C(=O)Nc2ccc(C)c(C)c2)CC1`: 44.7% (inactive); for `CC(C)(C)c1ccc(OC2=CS(=O)(=O)c3ccccc32)cc1`: 88% (inactive).
Next, `O=C(OCc1nnc(-c2ccccc2)o1)c1ccc2c(c1)C(=O)N(CCc1ccccc1)C2=O`: 33.8% (active); `COc1ccc(NC(=O)Nc2ccc3nc(C)c(C)nc3c2)cc1`: 90.7% (inactive).
The same measure for `CC(=O)OC(C(=O)NC1CCCCC1)c1ccccc1` (stereo unspecified): 92.1% (inactive); for `Cc1cc(NC(=O)CN2CCCC(C)C2)n(-c2nc3ccccc3s2)n1` (stereo unspecified): 62.1% (inactive); for `O=C(NCc1ccccc1Cl)c1csc2c1CCCCC2`: 97.3% (inactive).
As for `COc1ccc2c(c1)cc1n2CCN=C1NN`, the viability is 90.8% (inactive).
Next, `O=C(Cn1c(-c2cscn2)nc2ccccc21)Nc1ccc(Cl)cc1`: 72.9% (inactive).
Next, `CCCCN(CC)CCCNC(=O)CS(=O)(=O)Cc1nc(-c2cccc(OC)c2)oc1C`: 88.1% (inactive).
Next, `O=C(O)c1ccc(COCC(F)(F)F)cc1`: 98.2% (inactive); `CCCn1c(=O)c2ccccc2n2c(SCC(=O)/C(C#N)=C(\C)N)nnc12`: 79.8% (inactive).
With `CCCN1CC=C2C(C#N)=C(N)C(C#N)(C#N)C(c3cc(OC)ccc3OC)C2C1` (stereo unspecified), the viability was 31.8% (active).
On to `COc1ccc(C2SCCN2S(=O)(=O)c2ccccc2)cc1OC` (stereo unspecified), for which the viability was 81.4% (inactive).
The same measure for `COc1cc2c(cc1OC)C(C(=O)NCc1ccco1)C1c3ccccc3CCN1C2=O` (stereo unspecified): 92.7% (inactive); for `COc1ccc(C(C#N)Nc2ccccc2C)cc1` (stereo unspecified): 88.9% (inactive); for `CCOc1cc(N2CCOCC2)c(OCC)cc1NC(=O)COc1cccc2cccnc12`: 21.9% (active).
The same measure for `CCOc1ccc(CN(Cc2ccco2)S(=O)(=O)c2ccc(-n3cnnn3)c(OC)c2)cc1`: 66.6% (inactive); for `CCOC(=O)/C(C#N)=C\c1c(C)cc(C)c(COC(C)=O)c1C`: 95.1% (inactive).

By viability is commonly meant a read-out of living cells in per cent, often relative to untreated cells.
